Here are results for 92 compounds from PubChem BioAssay AID434962 (The Scripps Research Institute Molecular Screening Center, 2010).

Screen size: about 320,000 compounds; about 1,300 (0.41%) were called active. The full list was thinned out, with actives kept by preference. Unmarked numbers belong to inactive results.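 How the source made its calls: active means percent inhibition above the average of all tested compounds plus 3 SD, set per screening campaign (cut at about 16% in these data); inactive means the rest.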

Chain of Insulin-degrading enzyme (Homo sapiens) (P14735 whole entry, looked up): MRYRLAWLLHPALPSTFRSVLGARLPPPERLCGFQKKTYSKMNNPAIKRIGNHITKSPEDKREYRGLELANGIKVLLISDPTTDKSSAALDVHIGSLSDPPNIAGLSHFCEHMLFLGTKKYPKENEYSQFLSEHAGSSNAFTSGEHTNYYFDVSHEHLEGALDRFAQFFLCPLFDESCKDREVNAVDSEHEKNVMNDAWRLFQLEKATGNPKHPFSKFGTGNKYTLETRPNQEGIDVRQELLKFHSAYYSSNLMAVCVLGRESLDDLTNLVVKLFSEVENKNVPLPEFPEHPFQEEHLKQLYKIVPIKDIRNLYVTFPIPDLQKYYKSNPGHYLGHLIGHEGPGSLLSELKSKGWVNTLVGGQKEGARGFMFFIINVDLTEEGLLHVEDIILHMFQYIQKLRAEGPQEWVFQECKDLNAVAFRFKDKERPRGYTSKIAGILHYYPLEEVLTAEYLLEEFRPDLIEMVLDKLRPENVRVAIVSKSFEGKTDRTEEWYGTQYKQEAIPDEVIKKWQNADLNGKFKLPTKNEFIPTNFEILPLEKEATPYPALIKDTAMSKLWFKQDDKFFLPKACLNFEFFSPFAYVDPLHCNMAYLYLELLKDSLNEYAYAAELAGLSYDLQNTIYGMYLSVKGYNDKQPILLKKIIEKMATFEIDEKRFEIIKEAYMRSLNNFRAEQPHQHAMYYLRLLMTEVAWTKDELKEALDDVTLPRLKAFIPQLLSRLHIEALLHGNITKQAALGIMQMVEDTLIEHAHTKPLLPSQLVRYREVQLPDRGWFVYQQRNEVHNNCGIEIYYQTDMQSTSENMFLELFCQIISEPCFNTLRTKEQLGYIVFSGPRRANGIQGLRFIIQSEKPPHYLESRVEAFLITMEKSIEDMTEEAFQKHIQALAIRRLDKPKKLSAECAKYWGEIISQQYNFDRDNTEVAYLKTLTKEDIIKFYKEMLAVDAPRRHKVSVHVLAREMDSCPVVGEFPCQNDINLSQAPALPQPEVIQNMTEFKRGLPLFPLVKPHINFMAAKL

The assay addresses Insulin-degrading enzyme (Homo sapiens) (UniProt P14735). Put plainly: human IDE inhibitors in live cells, primary screen, fluorescence polarization, HEK cells, FAbetaB substrate (AID 434962).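 Further: IDE supplied by intact live HEK cells; FP after avidin binding of uncleaved biotin substrate so inhibition keeps polarization high; 0% = DMSO wells and 100% = 60 µM reference IDE inhibitor Ii1.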 The settings on record: FAbetaB cleavage, at 5.59 µM, hits give high values.
With `CC1=CC2=NC(=O)/C(=C/c3coc4ccccc4c3=O)C(=N)N2O1`, the inhibition was 62.1% (active).

Consider `CC(C)OCCCNc1ncnc2c1[nH]c1ccc(F)cc12`, for which the inhibition was 27.3% (active).

Take `Cc1ccc2c(c1)c1ncn(CCC3=CCCCC3)c(=O)c1n2C`: the inhibition is 4.46%.

On to `CCCCN(C1CCS(=O)(=O)C1)S(=O)(=O)c1ccc(C(C)C)cc1` (configuration not stated), for which the inhibition is 5.43%.

For `O=C(COC(=O)CCc1ccc(S(=O)(=O)N2CCOCC2)cc1)Nc1cccc(Cl)c1`, the inhibition was 1.15%.

`O=C(O)c1ccccc1C(=O)NC1=NN(c2ccccc2)CC1`: the inhibition was -0.6%.

`O=C(Nc1ccccc1)N1CCN(C2c3ccccc3-c3ccccc32)CC1`: the inhibition was 0.11%.

Regarding `CC(=O)c1ccc(S(=O)(=O)Nc2ccc(-c3ccc4nncn4n3)cc2)cc1`, the inhibition is 2.89%.

Turning to `CCc1nn(CCCC(=O)Nc2ccc(C)c(C)c2)c(=O)c2cc3occc3n12`, the inhibition was 1.46%.

With `COc1ccc(-c2[nH]ncc2/C=N/NC(=O)c2cc(Br)ccc2O)c(OC)c1`, the inhibition was 1.62%.

Consider `CCOC(=O)c1csc(NC(=O)c2ccc(S(=O)(=O)N3CCCC3)cc2)n1`, for which the inhibition is 0.72%.

Take `Cc1ccccc1NC(=O)Cc1nc(COC(=O)c2ccc(C(F)(F)F)cc2)cs1`: the inhibition was 7.39%.

Regarding `CCOC(=O)Cn1c(=O)oc2cc(S(=O)(=O)N(C)Cc3ccco3)ccc21`, the inhibition is 3.15%.

Consider `COc1ccc(/C=C2\CCCC3C2=NN(C(=O)c2scnc2C)C3c2ccc(OC)cc2)cc1` (configuration not stated), for which the inhibition is -0.54%.

Consider `Cc1csc(=O)n1CCC(=O)OCC(=O)NNC(=O)c1ccc(Br)cc1`, for which the inhibition was -2.19%.

Consider `CCN1/C(=C\c2ccc3ccccc3[n+]2CC)Sc2cc(C)ccc21`, for which the inhibition is 73.9% (active).

As to `Cc1ccc(C)c(NS(=O)(=O)c2ccc(OCC(=O)NCc3cccnc3)cc2)c1`, the inhibition was 4.06%.

Regarding `Cn1c(NC(=O)c2ccco2)c(-c2ccccc2Cl)c(=O)c2ccccc21`, the inhibition was -1.57%.

Regarding `NC(=O)NC(=O)CSc1nc2cc([N+](=O)[O-])ccc2n1-c1cccc(C(F)(F)F)c1`, the inhibition was -2.07%.

On to `CCOc1ccc(NC(=O)CN(C)CC(=O)Nc2cccc(Cl)c2C)cc1OCC`, for which the inhibition was 1.24%.

With `NS(=O)(=O)c1cccc(NC(=O)CC23CC4CC(CC(Br)(C4)C2)C3)c1`, the inhibition was 2%.

Regarding `O=C(O)c1cc(S(=O)(=O)NC2CCCc3ccccc32)ccc1O` (configuration not stated), the inhibition was -0.45%.

`CC1C=CCC2C(=O)N(c3cccc(C(=O)N4CCCCCC4)c3)C(=O)C12` (configuration not stated): the inhibition is -1.29%.

As to `COc1ccc2c(c1)c1nc3n(c(=O)c1n2CC(=O)Nc1ccccc1)CCS3`, the inhibition is -0.03%.

In the case of `CC(=O)Nc1ccc(/C=C/C(=O)c2ccccc2)cc1`, the inhibition was 1.53%.

Consider `Cc1ccccc1-n1c(C)cc(/C=N/NC(=O)c2ccc(CN3CCOCC3)cc2)c1C`, for which the inhibition was -1.59%.

Turning to `O=C(C1CCN(S(=O)(=O)Cc2ccccc2)CC1)N1CCCc2ccccc21`, the inhibition is 0.11%.

On to `CCc1ccc(CNC(=O)C2CC(=O)N(CCc3ccc(C)cc3)C2)cc1` (configuration not stated), for which the inhibition was -4.43%.

Turning to `CN(C)/C=C/C(=O)c1cnc2sccn2c1=O`, the inhibition is -1.17%.

Turning to `COc1cc(/C=C(\C#N)c2nc3c(s2)CC(C)CC3)ccc1O` (configuration not stated), the inhibition was 89.3% (active).

Take `CCOC(=O)CNC(=O)/C(=C\c1ccc(F)cc1)NC(=O)c1ccccc1`: the inhibition was -3%.

`Fc1ccc2[nH]c3c(N4CCSCC4)ncnc3c2c1`: the inhibition is 17.6% (active).

As for `Cc1nnc(Sc2nc3c(c(=O)[nH]c(=O)n3C)n2Cc2ccccc2)s1`, the inhibition was 1.7%.

As for `CCOc1cc(/C=C(\C#N)c2nc(-c3cccs3)c(NC(C)=O)s2)ccc1O`, the inhibition is 11%.

Consider `CCCNC(=O)CSc1nc(Cc2ccccc2)nc2ccccc12`, for which the inhibition was 4.52%.

Take `O=C(/C=C/c1ccc(OCc2c(F)cccc2Cl)cc1)N1CCOCC1`: the inhibition was 21.1% (active).

In the case of `Cc1ccccc1NC(=O)C(C)c1ccc(-c2ccccc2)c(F)c1` (configuration not stated), the inhibition is 4.53%.

Turning to `CCOc1cc2c(Cl)ncnc2c(OCC)c1OCC`, the inhibition is 17.1% (active).

Consider `COc1ccc(Br)cc1C(=O)NC(=S)Nc1cc(-c2nc3ccccc3[nH]2)ccc1C`, for which the inhibition was 24.5% (active).

For the compound `CC1CCCC(NC(=O)COC(=O)[C@@H]2CC(O)CN2S(=O)(=O)c2ccc3c(c2)OCCO3)C1C` (some centres not stated), the inhibition is 2.16%.

In the case of `CC(=O)Oc1cccc(C(=O)Nc2ccccc2NC(=O)c2cccc(OC(C)=O)c2)c1`, the inhibition was -2.81%.

As to `CCN1CCN(C(=O)C2CCCN(S(=O)(=O)c3ccc(OC)c(OC)c3)C2)CC1` (configuration not stated), the inhibition was -5.73%.

For the compound `Cn1c2ccccc2c2cc(/C=C(\NC(=O)c3ccccc3)C(=O)NCC(=O)O)ccc21`, the inhibition is 32.5% (active).

Take `O=C(c1cccc(Br)c1)N1CCN(C2=NS(=O)(=O)c3ccccc32)CC1`: the inhibition was -5.26%.

On to `CCN(CC(=O)Nc1c(F)cccc1F)C(=O)C1CCC1`, for which the inhibition was -0.82%.

As for `Cc1c(CN2CC[C@@H](N3CCN(c4ccccn4)CC3)[C@H](O)C2)[nH]c2ccc(F)cc12`, the inhibition was -1.68%.

Take `O=C(C1=C[C@H](c2ccc(C(F)(F)F)cc2)C[C@H](OCc2ccc(CO)cc2)O1)N1CCN(Cc2ccccc2)CC1`: the inhibition is -1%.

As for `CCN1CCCC1CNc1ncnc2c1[nH]c1ccc(F)cc12` (configuration not stated), the inhibition was 17% (active).

Turning to `COc1cc(C(=O)NCC(=O)N2CC=C(c3ccccc3)CC2)cc(OC)c1OC`, the inhibition is -2.8%.

With `CCOC(=O)c1nn(-c2cccc(C)c2)cc1C(=O)c1ccccc1`, the inhibition is -1.22%.

Turning to `O=C1N/C(=C/c2cccs2)C(=O)N1Cc1ccc(F)cc1`, the inhibition is -2.86%.

`Cc1cc(Cl)ccc1OCCCC(=O)NCc1ccncc1`: the inhibition was 22.1% (active).

`Cc1[nH]c2ccccc2c1/C=C(/C#N)C(=O)NC(C)C`: the inhibition is -1.7%.

For the compound `Nc1nc(Br)c2ccccc2c1-c1ccc(F)cc1`, the inhibition is -4.68%.

On to `CCCNC(=O)N1CCN(C(=O)NCCC)CC1`, for which the inhibition was 4.47%.

For the compound `Cc1c(C(=O)Nc2cccc(-c3nnc4n3CCCCC4)c2)oc2ccccc12`, the inhibition is 17.2% (active).

Consider `CN(C1CCS(=O)(=O)C1)S(=O)(=O)c1ccc2ccccc2c1` (configuration not stated), for which the inhibition was 5.04%.

`CCN1CCCC1Cn1cnc2c([nH]c3cc(OC)ccc32)c1=O` (configuration not stated): the inhibition is 6.02%.

Consider `OC(c1nc2ccc(F)cc2[nH]1)C(O)c1nc2ccc(F)cc2[nH]1` (configuration not stated), for which the inhibition was 6.32%.

In the case of `Cc1ccc(CC(=O)Nc2ccc(S(=O)(=O)N3CCOCC3)cc2)cc1C`, the inhibition was 3.81%.

As to `COC(=O)c1sccc1-n1cccc1C(=O)C(=O)N1CCCCC1`, the inhibition is -0.4%.

In the case of `COc1cccc(CNC(=O)Cn2c(=O)oc3cc(S(=O)(=O)N4CCCCC4)ccc32)c1`, the inhibition is 4.33%.

With `COC(=O)c1cc(C(=O)OCC(=O)Nc2cc(C)on2)cc([N+](=O)[O-])c1`, the inhibition is 0.35%.

As to `COc1ccc2c(-c3ccccc3)cc(SCC(=O)N(C)C3CCS(=O)(=O)C3)nc2c1` (configuration not stated), the inhibition was -3.71%.

`Cc1ccc(NC2CCCN(C(=O)CCC3(C)CC3)C2)cc1C` (configuration not stated): the inhibition was 2.09%.

With `CC(=O)N(C1=C(Cl)C(=O)c2ccccc2C1=O)c1ccc(C(=O)O)cc1`, the inhibition is 98.9% (active).

Consider `CCCCc1cc(=O)oc2c(C)c(OCC(=O)N3CCC(C(N)=O)CC3)ccc12`, for which the inhibition was 21.3% (active).

`O=C(CCc1ccc(S(=O)(=O)N2CCOCC2)cc1)Nc1ccc2ccccc2c1`: the inhibition is 26.8% (active).

Consider `N#C/C(=C/c1ccc(N2CCOCC2)o1)C(=O)N1CCOCC1`, for which the inhibition was 14.4%.

For `COc1ccc(/C=C(\C#N)c2c[nH]c3ccccc23)cc1`, the inhibition is -0.68%.

On to `COc1cccc(/C=C/C(=O)OCC(=O)N2CCCc3ccccc32)c1`, for which the inhibition was 0.1%.

`O=C(COC(=O)CCOc1ccccc1)Nc1cc(S(=O)(=O)N2CCCCC2)ccc1Cl`: the inhibition is 5.23%.

For `Cc1nn(C)cc1C(=O)Nc1ccccc1Br`, the inhibition was 2.37%.

In the case of `CC(NC(=O)C(C)(C)C)C(c1cccs1)N1CCN(Cc2ccccc2)CC1` (configuration not stated), the inhibition was -2.35%.

With `O=[N+]([O-])c1c(NCCO)cc(Sc2nc3ccccc3s2)c2nonc12`, the inhibition was 21.8% (active).

On to `CCC(=C/c1sc2ccc3ccccc3c2[n+]1C)/C=C1\Sc2ccc3ccccc3c2N1C`, for which the inhibition was 50.5% (active).

In the case of `Cc1ccc(NC(=S)NC(=O)c2ccc(-c3ccccc3)cc2)cc1`, the inhibition is 0.29%.

On to `Cc1cc(N2C(=O)C(O)=C(C(=O)c3ccc(C)o3)C2c2ccc(OCc3ccccc3)cc2)no1` (configuration not stated), for which the inhibition was -9.32%.

On to `O=[N+]([O-])c1ccc(N(CCO)Cc2ccccc2)c([N+](=O)[O-])c1`, for which the inhibition is 0.66%.

As for `N#C/C(=C\c1ccc(-c2cccc([N+](=O)[O-])c2)o1)C(=O)NCCN1CCOCC1`, the inhibition was -0.08%.

On to `COC(=O)Nc1ccc(S(=O)(=O)Nc2cc(OC)nc(OC)n2)cc1`, for which the inhibition was 0.87%.

`CC1CCCCN1S(=O)(=O)CCNC(=O)c1ccccc1` (configuration not stated): the inhibition was 1.88%.

On to `CCc1ccc(N(C(=O)c2csnn2)C(C(=O)NC2CCCCC2)c2ccncc2)cc1` (configuration not stated), for which the inhibition is 3.98%.

On to `Cc1ccc(CC(=O)N(C)CC(=O)N(CC(C)C)c2c(N)n(CC(C)C)c(=O)[nH]c2=O)cc1C`, for which the inhibition was -2.63%.

In the case of `Cc1ccc(Br)c(NS(=O)(=O)c2cccc(C(=O)N3CCNC(=O)C3)c2)c1`, the inhibition is -0.69%.

On to `C=CCOc1cccc(C2C(C(=O)c3ccc(C)o3)=C(O)C(=O)N2CCCn2ccnc2)c1` (configuration not stated), for which the inhibition was 1.55%.

Regarding `O=C(O)c1ccccc1CSc1nc2ccccc2s1`, the inhibition is -2.6%.

For the compound `CCN1C(=S)N[C@@H](CCc2ccccc2)[C@H](C(=O)OC)[C@H]1C`, the inhibition was 0.06%.

For `O=C(Cn1nnc2ccccc2c1=O)Nc1cc(C(F)(F)F)ccc1N1CCOCC1`, the inhibition was 6.97%.

As to `Cc1ccc(CSCC(=O)N(C)CC(=O)Nc2cccc(F)c2)cc1`, the inhibition is 5.39%.

Regarding `Cc1ccnc(N2CCCC(C(=O)NC3CC3)C2)n1` (configuration not stated), the inhibition was 1.69%.

Regarding `COc1ccc(N2C(=O)/C(=C\c3ccco3)N=C2SCC(N)=O)cc1Cl`, the inhibition was 6.2%.

The term inhibition denotes the relative decrease from the control value, in per cent.
